In PubChem BioAssay (NCATS):
Records with an inconclusive call do not appear. Entries that show only a call come without a potency. Calls of active or inactive are those of the source. Calls come from the whole dose curve; as a rule, active = well fitted inhibition curve with a large enough effect; inconclusive = small, poorly fitted or top-dose-only effect; inactive = flat fitted curve, though single readings scatter.

Legend:
Experiment in all cases: qHTS profiling for inhibitors of Plasmodium falciparum proliferation (AID 504749); note: nearly all actives have a fitted effect of over 60% in size
Settings in all cases: P. falciparum in erythrocytes, SYBR Green DNA, 72 h; series mostly up to 28.7 µM
CP297 = tested on: CP297
Outline: (§1)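 Fluorescence of SYBR Green-bound parasite DNA, read at 485/535 nm, served as the growth measure. Infected erythrocytes were cultured with compound 72 h; artemisinin (0.29 uM) and DMSO wells defined the normalization range.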

CP305 = tested on: CP305
Outline: as §1

CP315 = tested on: CP315
Outline: as §1

CP325 = tested on: CP325
Outline: as §1

CP329 = tested on: CP329
Outline: as §1

CP335 = tested on: CP335
Outline: as §1

DIV14 = tested on: DIV14
Outline: as §1

DIV30 = tested on: DIV30
Outline: as §1

Dd2 = tested on: Dd2
Outline: as §1

ECU = tested on: ECU
Outline: as §1

FAB9 = tested on: FAB9
Outline: as §1

GB4 = tested on: GB4
Outline: as §1

HB3 = tested on: HB3
Outline: as §1

JCK = tested on: JCK
Outline: as §1

N140 = tested on: N140
Outline: as §1

P93_24 = tested on: P93_24
Outline: as §1

P94_40 = tested on: P94_40
Outline: as §1

PAD = tested on: PAD
Outline: as §1

DIV17 = tested on: DIV17
Outline: as §1

ICS = tested on: ICS
Outline: as §1
Potency is the fitted concentration of half-maximal effect.

| Compound | Potency (CP297) | Potency (CP305) | Potency (CP315) | Potency (CP325) | Potency (CP329) | Potency (CP335) | Potency (DIV14) | Potency (DIV30) | Potency (Dd2) | Potency (ECU) | Potency (FAB9) | Potency (GB4) | Potency (HB3) | Potency (JCK) | Potency (N140) | Potency (P93_24) | Potency (P94_40) | Potency (PAD) | Potency (DIV17) | Potency (ICS) |
| --- | --- | --- | --- | --- | --- | --- | --- | --- | --- | --- | --- | --- | --- | --- | --- | --- | --- | --- | --- | --- |
| O=C(O)CO.[NH2-].[NH2-].[Pt+2] | inactive | inactive | inactive | inactive | inactive | inactive | inactive | inactive | inactive | inactive | inactive | inactive | inactive | inactive | inactive | inactive | inactive | inactive |  |  |
| Nc1ccn([C@@H]2CS[C@H](CO)O2)c(=O)n1 | inactive | inactive | inactive | inactive | inactive | inactive | inactive | inactive | inactive | inactive | inactive | inactive | inactive | inactive | inactive | inactive | inactive | inactive | inactive | inactive |
| O=c1[nH]c(=O)n(C2CCCO2)cc1F (centres undefined) | inactive | inactive | inactive | inactive | inactive | inactive | inactive | inactive | inactive | inactive | inactive | inactive | inactive | inactive | inactive | inactive | inactive | inactive | inactive | inactive |
| CC1(C)O[C@@H]2C[C@@H]3[C@H]4C[C@@H](F)C5=CC(=O)C=C[C@]5(C)[C@@]4(F)[C@@H](O)C[C@]3(C)[C@]2(C(=O)CO)O1 |  |  |  |  |  | inactive |  | 10700 nM (active) | inactive | inactive | inactive |  | inactive | inactive | inactive | inactive | inactive | inactive |  |  |
| COC(=O)C1=C(C)NC(C)=C(C(=O)OCCN2CCN(C(c3ccccc3)c3ccccc3)CC2)C1c1cccc([N+](=O)[O-])c1 (centres undefined) | 4260 nM (active) | 5360 nM (active) | 4780 nM (active) | 3790 nM (active) | 4780 nM (active) | 1690 nM (active) | 3790 nM (active) | 1690 nM (active) | 1580 nM (active) | 2510 nM (active) | 7080 nM (active) | 2690 nM (active) | 3160 nM (active) | 12600 nM (active) | 1580 nM (active) | 2820 nM (active) | 2000 nM (active) | 3160 nM (active) | 1690 nM (active) | 1000 nM (active) |
| CC(C)(C)NC(=O)[C@H]1CN(Cc2cccnc2)CCN1C[C@@H](O)C[C@@H](Cc1ccccc1)C(=O)N[C@H]1c2ccccc2C[C@H]1O |  | 13500 nM (active) |  |  |  | 12000 nM (active) | 13500 nM (active) | 9530 nM (active) |  | 11200 nM (active) |  | 5360 nM (active) |  | inactive |  | 14100 nM (active) | 11200 nM (active) |  |  |  |
| Nc1ccn([C@@H]2O[C@H](CO)[C@H](O)C2(F)F)c(=O)n1 | 6750 nM (active) | 5360 nM (active) | 8490 nM (active) | 2390 nM (active) | 5360 nM (active) | 2390 nM (active) | 849 nM (active) | 2690 nM (active) | 1780 nM (active) | 5010 nM (active) | 1410 nM (active) | 953 nM (active) | 3980 nM (active) |  | 1120 nM (active) | 316 nM (active) | 316 nM (active) | 708 nM (active) | 953 nM (active) | 3980 nM (active) |
| CC=CC1=C(C(=O)O)N2C(=O)[C@H](NC(=O)[C@H](N)c3ccc(O)cc3)[C@@H]2SC1 | inactive | inactive | inactive | inactive | inactive | inactive | inactive | inactive | inactive | inactive | inactive | inactive | inactive | inactive | inactive | inactive | inactive | inactive |  | inactive |
| CN1c2cc(O)c(N=NC(N)=O)cc2CC1S(=O)(=O)O (centres undefined) | inactive | inactive | inactive | inactive | inactive | inactive | inactive | inactive | inactive | inactive | inactive | inactive | inactive | inactive | inactive | inactive | inactive | inactive | inactive | inactive |
| COC(=O)C[C@](O)(CCCC(C)(C)O)C(=O)O[C@@H]1C(OC)=C[C@]23CCCN2CCc2cc4c(cc2[C@H]13)OCO4 | 16.9 nM (active) | 33.8 nM (active) | 23.9 nM (active) | 33.8 nM (active) |  | 21.3 nM (active) | 26.9 nM (active) | 33.8 nM (active) | 12.6 nM (active) | 17.8 nM (active) | 56.2 nM (active) | 30.1 nM (active) | 28.2 nM (active) | 6.3 nM (active) | 20 nM (active) | 28.2 nM (active) | 15.8 nM (active) | 15.8 nM (active) | 23.9 nM (active) | 15.8 nM (active) |
| CCC1=C[C@@H]2CN(C1)Cc1c([nH]c3ccccc13)[C@@](C(=O)OC)(c1cc3c(cc1OC)N(C)[C@@H]1[C@@](O)(C(=O)OC)[C@H](OC(C)=O)[C@]4(CC)C=CCN5CC[C@]31[C@@H]54)C2 | 3790 nM (active) | 3010 nM (active) | 3790 nM (active) | 3790 nM (active) | 3010 nM (active) | 1690 nM (active) | 3790 nM (active) | 4260 nM (active) | 891 nM (active) | 3980 nM (active) |  | 2130 nM (active) | 7940 nM (active) | 14100 nM (active) | 1410 nM (active) | 2240 nM (active) | 1580 nM (active) | 2240 nM (active) | 3790 nM (active) | 3160 nM (active) |
| C[C@H]1C[C@@H]2[C@@H]([C@@H](O)C[C@@]3(C)[C@H]2CC[C@]3(O)C(=O)CO)[C@@]2(C)C=CC(=O)C=C12 |  | inactive | inactive | inactive | inactive | inactive | inactive | inactive | inactive | inactive | inactive | inactive | inactive | inactive | inactive | inactive | inactive | inactive | inactive | inactive |
| Nc1ccc(S(=O)(=O)Nc2ncccn2)cc1 | inactive | inactive |  | inactive | inactive | inactive | inactive | inactive | inactive | inactive | inactive | inactive | inactive | inactive | inactive | inactive | inactive | inactive | inactive | inactive |
| COc1cc(C(=O)NS(=O)(=O)c2ccccc2C)ccc1Cc1cn(C)c2ccc(NC(=O)OC3CCCC3)cc12 |  | inactive |  | inactive | inactive |  |  |  |  | inactive | inactive |  | inactive | inactive | inactive | inactive | 12600 nM (active) | inactive |  |  |
| COc1c(N2C[C@@H]3CCCN[C@H]3C2)c(F)cc2c(=O)c(C(=O)O)cn(C3CC3)c12 | inactive |  | inactive | inactive | inactive | inactive | inactive | inactive | inactive | inactive | inactive |  | inactive |  | inactive |  | inactive | inactive | inactive | inactive |
| CC[C@H]1CN2CCc3cc(OC)c(OC)cc3[C@H]2C[C@@H]1C[C@@H]1NCCc2cc(OC)c(OC)cc21 | 379 nM (active) | 379 nM (active) | 757 nM (active) | 478 nM (active) | 379 nM (active) | 379 nM (active) | 379 nM (active) | 478 nM (active) | 178 nM (active) | 316 nM (active) | 141 nM (active) | 269 nM (active) | 316 nM (active) | 141 nM (active) | 316 nM (active) | 282 nM (active) | 251 nM (active) | 355 nM (active) | 338 nM (active) | 178 nM (active) |
